About 2,000 (36%) of roughly 5,500 compounds were called active. Roughly 18% stayed inconclusive and do not appear here. This is one part of the list. Unmarked numbers belong to inactive results. Rule as the data show it: active = normalized growth mostly below about 0.91 (no sharp cut-off); inconclusive = no clear call, values can overlap the other calls; inactive = mostly above about 0.92.
Assay: chemical genetic growth profiling, strain panel (AID 1159580);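 also: tested at 20 µM; growth read once vehicle control cultures reached saturation at 30 °C; 1 = growth at the plate median or of vehicle wells; lower values mean less growth of the strain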
Details: growth OD

**Q.** With `COC(=O)COc1cc(Cl)c(Cl)cc1Cl` as the compound, how does the normalized growth (S. cerevisiae deletion strains, locus YJR075W, strain HOC1, active compounds read low) read?
**A.** 0.952

**Q.** And the normalized growth (S. cerevisiae deletion strains, locus YKL009W, strain mrt4, active compounds read low)?
**A.** 0.995

**Q.** What about the normalized growth (S. cerevisiae deletion strains, locus YKL068W, active compounds read low) of the same compound?
**A.** 0.955

**Q.** What about the normalized growth (S. cerevisiae deletion strains, locus YKL085W, strain MDH1 (second series), active compounds read low) of the same compound?
**A.** 0.949

**Q.** And the normalized growth (S. cerevisiae deletion strains, locus YKL085W, strain MDH1, active compounds read low)?
**A.** 0.949

**Q.** What about the normalized growth (S. cerevisiae deletion strains, locus YKL160W, strain elf1, active compounds read low) of the same compound?
**A.** 1

**Q.** What about the normalized growth (S. cerevisiae deletion strains, locus YKL190W, strain CNB1, active compounds read low) of the same compound?
**A.** 0.971

**Q.** What about the normalized growth (S. cerevisiae deletion strains, locus YKR001C, strain vps1, active compounds read low) of the same compound?
**A.** 0.916

**Q.** What about the normalized growth (S. cerevisiae deletion strains, locus YKR026C, strain gcn3, active compounds read low) of the same compound?
**A.** 0.992

**Q.** And the normalized growth (S. cerevisiae deletion strains, locus YKR091W, strain srl3, active compounds read low)?
**A.** 0.993

**Q.** What about the normalized growth (S. cerevisiae deletion strains, locus YLL001W, strain dnm1, active compounds read low) of the same compound?
**A.** 0.99

**Q.** What about the normalized growth (S. cerevisiae deletion strains, locus YLL026W, active compounds read low) of the same compound?
**A.** 0.993

**Q.** What about the normalized growth (S. cerevisiae deletion strains, locus YLL041C, strain sdh2, active compounds read low) of the same compound?
**A.** 1

**Q.** What about the normalized growth (S. cerevisiae deletion strains, locus YLR027C, strain aat2, active compounds read low) of the same compound?
**A.** 0.991

**Q.** What about the normalized growth (S. cerevisiae deletion strains, locus YLR039C, strain RIC1, active compounds read low) of the same compound?
**A.** 0.613 (active)

**Q.** What about the normalized growth (S. cerevisiae deletion strains, locus YLR058C, strain SHM2, active compounds read low) of the same compound?
**A.** 0.979

**Q.** And the normalized growth (S. cerevisiae deletion strains, locus YLR102C, strain apc9, active compounds read low)?
**A.** 0.957

**Q.** And the normalized growth (S. cerevisiae deletion strains, locus YLR113W, strain HOG1, active compounds read low)?
**A.** 0.879

**Q.** What about the normalized growth (S. cerevisiae deletion strains, locus YLR221C, strain rsa3, active compounds read low) of the same compound?
**A.** 0.987

**Q.** What about the normalized growth (S. cerevisiae deletion strains, locus YLR258W, strain gsy2, active compounds read low) of the same compound?
**A.** 0.994

**Q.** And the normalized growth (S. cerevisiae deletion strains, locus YLR262C, strain YPT6 (second series), active compounds read low)?
**A.** 0.863

**Q.** What about the normalized growth (S. cerevisiae deletion strains, locus YLR262C, strain YPT6, active compounds read low) of the same compound?
**A.** 0.662

**Q.** And the normalized growth (S. cerevisiae deletion strains, locus YLR268W, strain sec22, active compounds read low)?
**A.** 0.955

**Q.** What about the normalized growth (S. cerevisiae deletion strains, locus YLR320W, strain mms22, active compounds read low) of the same compound?
**A.** 1.01

**Q.** And the normalized growth (S. cerevisiae deletion strains, locus YLR330W, strain CHS5, active compounds read low)?
**A.** 0.975

**Q.** And the normalized growth (S. cerevisiae deletion strains, locus YLR342W, strain FKS1 (second series), active compounds read low)?
**A.** 1.04

**Q.** And the normalized growth (S. cerevisiae deletion strains, locus YLR342W, strain FKS1, active compounds read low)?
**A.** 0.997

**Q.** And the normalized growth (S. cerevisiae deletion strains, locus YLR357W, strain rsc2, active compounds read low)?
**A.** 0.895

**Q.** What about the normalized growth (S. cerevisiae deletion strains, locus YLR370C, strain arc18, active compounds read low) of the same compound?
**A.** 1

**Q.** And the normalized growth (S. cerevisiae deletion strains, locus YLR371W, strain rom2, active compounds read low)?
**A.** 0.986

**Q.** And the normalized growth (S. cerevisiae deletion strains, locus YLR384C, strain iki3, active compounds read low)?
**A.** 1.01

**Q.** And the normalized growth (S. cerevisiae deletion strains, locus YLR418C, strain cdc73, active compounds read low)?
**A.** 0.859

**Q.** And the normalized growth (S. cerevisiae deletion strains, locus YML016C, strain PPZ1, active compounds read low)?
**A.** 0.966

**Q.** And the normalized growth (S. cerevisiae deletion strains, locus YML032C, strain rad52, active compounds read low)?
**A.** 0.988

**Q.** And the normalized growth (S. cerevisiae deletion strains, locus YML120C, strain ndi1, active compounds read low)?
**A.** 0.995

**Q.** And the normalized growth (S. cerevisiae deletion strains, locus YML124C, strain tub3, active compounds read low)?
**A.** 0.96

**Q.** What about the normalized growth (S. cerevisiae deletion strains, locus YMR058W, strain fet3, active compounds read low) of the same compound?
**A.** 1

**Q.** What about the normalized growth (S. cerevisiae deletion strains, locus YMR078C, strain ctf18, active compounds read low) of the same compound?
**A.** 0.97

**Q.** What about the normalized growth (S. cerevisiae deletion strains, locus YMR125W, strain sto1, active compounds read low) of the same compound?
**A.** 1

**Q.** What about the normalized growth (S. cerevisiae deletion strains, locus YMR129W, active compounds read low) of the same compound?
**A.** 0.978

**Q.** And the normalized growth (S. cerevisiae deletion strains, locus YMR205C, strain PFK2, active compounds read low)?
**A.** 1.02

**Q.** What about the normalized growth (S. cerevisiae deletion strains, locus YMR223W, strain ubp8, active compounds read low) of the same compound?
**A.** 0.978

**Q.** What about the normalized growth (S. cerevisiae deletion strains, locus YMR231W, strain pep5, active compounds read low) of the same compound?
**A.** 0.989

**Q.** What about the normalized growth (S. cerevisiae deletion strains, locus YMR263W, strain SAP30, active compounds read low) of the same compound?
**A.** 0.985

**Q.** What about the normalized growth (S. cerevisiae deletion strains, locus YMR307W, strain GAS1, active compounds read low) of the same compound?
**A.** 1.06

**Q.** What about the normalized growth (S. cerevisiae deletion strains, locus YNL067W, strain RPL9B, active compounds read low) of the same compound?
**A.** 0.967

**Q.** And the normalized growth (S. cerevisiae deletion strains, locus YNL071W, strain lat1, active compounds read low)?
**A.** 0.996

**Q.** What about the normalized growth (S. cerevisiae deletion strains, locus YNL128W, strain TEP1, active compounds read low) of the same compound?
**A.** 0.978

**Q.** And the normalized growth (S. cerevisiae deletion strains, locus YNL153C, strain GIM3, active compounds read low)?
**A.** 0.989

**Q.** And the normalized growth (S. cerevisiae deletion strains, locus YNL183C, strain NPR1, active compounds read low)?
**A.** 0.809 (active)

**Q.** And the normalized growth (S. cerevisiae deletion strains, locus YNL209W, strain ssb2, active compounds read low)?
**A.** 1.01

**Q.** And the normalized growth (S. cerevisiae deletion strains, locus YNL233W, strain BNI4, active compounds read low)?
**A.** 0.982

**Q.** What about the normalized growth (S. cerevisiae deletion strains, locus YNL248C, strain rpa49, active compounds read low) of the same compound?
**A.** 1

**Q.** What about the normalized growth (S. cerevisiae deletion strains, locus YNL250W, strain rad50, active compounds read low) of the same compound?
**A.** 0.957

**Q.** What about the normalized growth (S. cerevisiae deletion strains, locus YNL271C, strain bni1, active compounds read low) of the same compound?
**A.** 0.956

**Q.** What about the normalized growth (S. cerevisiae deletion strains, locus YNL298W, strain CLA4, active compounds read low) of the same compound?
**A.** 0.994

**Q.** What about the normalized growth (S. cerevisiae deletion strains, locus YNL307C, strain MCK1, active compounds read low) of the same compound?
**A.** 0.855 (active)

**Q.** And the normalized growth (S. cerevisiae deletion strains, locus YNL322C, strain KRE1 (second series), active compounds read low)?
**A.** 0.996

**Q.** What about the normalized growth (S. cerevisiae deletion strains, locus YNL322C, strain KRE1, active compounds read low) of the same compound?
**A.** 0.977

**Q.** What about the normalized growth (S. cerevisiae deletion strains, locus YNR049C, strain mso1, active compounds read low) of the same compound?
**A.** 0.991

**Q.** What about the normalized growth (S. cerevisiae deletion strains, locus YNR052C, strain pop2, active compounds read low) of the same compound?
**A.** 0.993

**Q.** What about the normalized growth (S. cerevisiae deletion strains, locus YOL006C, strain TOP1, active compounds read low) of the same compound?
**A.** 0.895

**Q.** And the normalized growth (S. cerevisiae deletion strains, locus YOL012C, strain htz1)?
**A.** 0.897

**Q.** What about the normalized growth (S. cerevisiae deletion strains, locus YOL147C, strain pex11, active compounds read low) of the same compound?
**A.** 0.964

**Q.** And the normalized growth (S. cerevisiae deletion strains, locus YOR001W, strain rrp6, active compounds read low)?
**A.** 1.01

**Q.** And the normalized growth (S. cerevisiae deletion strains, locus YOR061W, strain CKA2, active compounds read low)?
**A.** 0.974

**Q.** And the normalized growth (S. cerevisiae deletion strains, locus YOR069W, strain VPS5, active compounds read low)?
**A.** 0.979

**Q.** What about the normalized growth (S. cerevisiae deletion strains, locus YOR070C, strain gyp1, active compounds read low) of the same compound?
**A.** 0.985

**Q.** And the normalized growth (S. cerevisiae deletion strains, locus YOR080W, strain dia2, active compounds read low)?
**A.** 1

**Q.** What about the normalized growth (S. cerevisiae deletion strains, locus YOR083W, strain WHI5, active compounds read low) of the same compound?
**A.** 1

**Q.** And the normalized growth (S. cerevisiae deletion strains, locus YOR106W, strain vam3, active compounds read low)?
**A.** 1.02

**Q.** What about the normalized growth (S. cerevisiae deletion strains, locus YOR136W, strain idh2, active compounds read low) of the same compound?
**A.** 0.99

**Q.** What about the normalized growth (S. cerevisiae deletion strains, locus YOR144C, strain elg1, active compounds read low) of the same compound?
**A.** 0.975

**Q.** What about the normalized growth (S. cerevisiae deletion strains, locus YOR184W, strain ser1, active compounds read low) of the same compound?
**A.** 0.904

**Q.** What about the normalized growth (S. cerevisiae deletion strains, locus YOR231W, strain MKK1, active compounds read low) of the same compound?
**A.** 0.86

**Q.** What about the normalized growth (S. cerevisiae deletion strains, locus YOR265W, strain rbl2, active compounds read low) of the same compound?
**A.** 0.98

**Q.** What about the normalized growth (S. cerevisiae deletion strains, locus YOR270C, strain vph1, active compounds read low) of the same compound?
**A.** 1.1

**Q.** What about the normalized growth (S. cerevisiae deletion strains, locus YOR290C, strain snf2, active compounds read low) of the same compound?
**A.** 1.01

**Q.** And the normalized growth (S. cerevisiae deletion strains, locus YOR316C, strain cot1, active compounds read low)?
**A.** 0.964

**Q.** What about the normalized growth (S. cerevisiae deletion strains, locus YPL051W, strain arl3, active compounds read low) of the same compound?
**A.** 0.992

**Q.** What about the normalized growth (S. cerevisiae deletion strains, locus YPL055C, strain LGE1, active compounds read low) of the same compound?
**A.** 0.953

**Q.** What about the normalized growth (S. cerevisiae deletion strains, locus YPL078C, strain atp4, active compounds read low) of the same compound?
**A.** 1.02

**Q.** And the normalized growth (S. cerevisiae deletion strains, locus YPL106C, strain sse1, active compounds read low)?
**A.** 0.957

**Q.** And the normalized growth (S. cerevisiae deletion strains, locus YPL240C, strain hsp82, active compounds read low)?
**A.** 0.997

**Q.** What about the normalized growth (S. cerevisiae deletion strains, locus YPL241C, strain CIN2, active compounds read low) of the same compound?
**A.** 0.972

**Q.** And the normalized growth (S. cerevisiae deletion strains, locus YPL256C, strain CLN2, active compounds read low)?
**A.** 0.786 (active)

**Q.** What about the normalized growth (S. cerevisiae deletion strains, locus YPR119W, strain clb2, active compounds read low) of the same compound?
**A.** 0.955

**Q.** What about the normalized growth (S. cerevisiae deletion strains, locus YPR141C, strain kar3, active compounds read low) of the same compound?
**A.** 0.948

**Q.** What about the normalized growth (S. cerevisiae deletion strains, locus YPR163C, strain tif3, active compounds read low) of the same compound?
**A.** 0.992

**Q.** And the normalized growth (S. cerevisiae deletion strains, locus YPR167C, strain met16, active compounds read low)?
**A.** 0.976

**Q.** What about the normalized growth (S. cerevisiae deletion strains, strain wtn01, active compounds read low) of the same compound?
**A.** 0.962

**Q.** What about the normalized growth (S. cerevisiae strains, strain wild type, active compounds read low) of the same compound?
**A.** 0.969
